In PubChem BioAssay (NCATS):
Results filed as inconclusive are left out. Values without a mark were called inactive. Calls of active or inactive are those of the source. Calls follow the shape of the dose curve; as a rule, active = well fitted inhibition curve with a large enough effect; inconclusive = small, poorly fitted or top-dose-only effect; inactive = flat fitted curve, though single readings scatter.
Potency is read from the fitted curve at half-maximal effect.

These molecules were tested on CP237 (assay: qHTS profiling for inhibitors of Plasmodium falciparum proliferation (AID 504749; also: nearly all actives have a fitted effect of over 60% in size;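 as to activity, negative = inhibition: 0% = DMSO vehicle and full inhibition = artemisinin control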)). Conditions: P. falciparum in erythrocytes, SYBR Green DNA, 72 h; series mostly up to 28.7 µM; activity, negative = inhibition: at the top concentration.
Procedure, shortened: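 Parasite proliferation within erythrocytes, 72 h exposure. Endpoint: SYBR Green I fluorescence after overnight lysis at room temperature. Controls: 0.29 uM artemisinin, DMSO.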
For `Cn1nnc2c(C(N)=O)ncn2c1=O`, the “activity, negative = inhibition” value was -6.58%.
`CC(C)OC(=O)C(C(=O)OC(C)C)=C1SC=CS1` was tested, and the “activity, negative = inhibition” value was 3.61%.
For `CC1=NN(c2ccccc2)C(=O)C1`, the “activity, negative = inhibition” value was -0.688%.
`COC(=O)Nc1nc2ccc(Sc3ccccc3)cc2[nH]1` was tested, and the “activity, negative = inhibition” value was 0.713% [at 12.8 µM].
In the case of `CCc1c2c(nc3ccc(OC(=O)N4CCC(N5CCCCC5)CC4)cc13)-c1cc3c(c(=O)n1C2)COC(=O)[C@]3(O)CC`, the “activity, negative = inhibition” value is reported as -7.67%.
For `Cc1noc(NS(=O)(=O)c2ccc(N)cc2)c1C`, the “activity, negative = inhibition” value was -9.38%.
`CN1CCN(c2c(F)cc3c(=O)c(C(=O)O)cn4c3c2OCN4C)CC1` was tested, and the “activity, negative = inhibition” value was -7.55%.
In the case of `S=P(N1CC1)(N1CC1)N1CC1`, the “activity, negative = inhibition” value is reported as -0.653%.
With `CC[C@H](NC(C)C)[C@H](O)c1ccc(O)c2[nH]c(=O)ccc12` the “activity, negative = inhibition” value was 1.4%.
For `CC[C@H](C)C(=O)O[C@H]1C[C@@H](C)C=C2C=C[C@H](C)[C@H](CC[C@@H]3C[C@@H](O)CC(=O)O3)[C@H]21`, the “activity, negative = inhibition” value was 12.4%.
With `Cc1ncc([N+](=O)[O-])n1CCO` the “activity, negative = inhibition” value was -0.671%.
`CCCc1cc(C(N)=S)ccn1` was tested, and the “activity, negative = inhibition” value was -0.115%.
In the case of `CCCN[C@H]1CCc2nc(N)sc2C1`, the “activity, negative = inhibition” value is reported as -1.32%.
In the case of `COC(=O)Nc1nc2ccc(C(=O)c3ccccc3)cc2[nH]1`, the “activity, negative = inhibition” value is reported as -4.55% [at 12.8 µM].
For `CC(C)(C#N)c1cc(Cn2cncn2)cc(C(C)(C)C#N)c1`, the “activity, negative = inhibition” value was 0.44%.
In the case of `COc1c(N2CCNC(C)C2)c(F)cc2c(=O)c(C(=O)O)cn(C3CC3)c12` (centres undefined), the “activity, negative = inhibition” value is reported as -19.4%.
With `O=C(O)c1cc(=O)[nH]c(=O)[nH]1` the “activity, negative = inhibition” value was 6.57%.
`CNS(=O)(=O)Cc1ccc2[nH]cc(CCN(C)C)c2c1` was tested, and the “activity, negative = inhibition” value was -5.41%.
With `CCOc1cc(N)c(Cl)cc1C(=O)NCC1CN(Cc2ccc(F)cc2)CCO1` (centres undefined) the Potency was 11.2 µM (active).
